Laboratory results as given in PubChem BioAssay.
Active and inactive are the calls of the source.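 Rule for the calls: active = z-score of at least 1.8 in each of two replicates, scored against plate mean and spread of sample wells; inactive = the rest.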

Assay: viability rescue of complex I mutant cybrids, primary screen, cell-based, galactose medium, ATP luminescence (AID 1645843);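 note: positive z means more ATP and so rescue of galactose-driven cybrid death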
Details: complex I mutant cybrid cells, 72 h, hits give high values

Structure (SMILES) | z-score
OB(O)c1cc2ccccc2s1 | 0.265 (inactive)
O=C(O)c1sccc1S(=O)(=O)Nc1ccc(Cl)cc1 | 0.48 (inactive)
COc1ccc2c(c1)CCN(C(=O)Nc1n[nH]c(-c3ccco3)n1)C2 | 0.245 (inactive)
Cc1ccc(NC(=O)NCCSCc2ccc(CN(C)C)o2)cc1Cl | -1.04 (inactive)
CSCCC(NC(C)=O)C(=O)O (stereo not given) | 0.53 (inactive)
Cc1ccc(NC(=O)c2ccc3nccnc3c2)cn1 | -0.48 (inactive)
Cn1c(=O)ccc2ccccc21 | 0.32 (inactive)
COc1cccc(Cc2noc(-c3nccc4ccccc34)n2)c1 | -0.1 (inactive)
Cc1csc(CNc2nccc(-c3cn(C)nc3C)n2)n1 | -0.445 (inactive)
O=C(NCCc1ccco1)c1cc(C2CC2)[nH]n1 | -0.495 (inactive)
Cc1cc(-c2cnn(CC(=O)Nc3ccnn3Cc3ccccc3)c2)nc(N)n1 | -0.58 (inactive)
O=C(Nc1n[nH]c(Cc2ccccc2)n1)N1CCN(c2ncccn2)CC1 | 0.005 (inactive)
Cc1cc(C)n(CCCNc2ncc(C)c(-c3cnn(C)c3)n2)n1 | -0.54 (inactive)
c1cc(-c2nc(Cc3ccsc3)no2)c2nccnc2c1 | 0.105 (inactive)
O=C(Nc1nncs1)NC1Cc2ccccc2C1 | -0.6 (inactive)
COc1ccccc1-c1ccc(C(=O)O)o1 | 1.07 (inactive)
COc1ccc(C(=O)N2CCN(C(=O)c3ccc4sc(N)nc4c3)CC2)cc1 | -0.575 (inactive)
CC1(C)OC2CO[C@@]3(COS(N)(=O)=O)OC(C)(C)OC3C2O1 (stereo not given in full) | 1.01 (inactive)
O=C(O)c1ccc(-c2ccccc2[N+](=O)[O-])o1 | 0.32 (inactive)
COc1ccc(CC(C)NCC(O)c2ccc(O)c(NC=O)c2)cc1 (stereo not given) | -0.17 (inactive)

Structure (SMILES) | z-score
CN(Cc1cnc2ccccc2n1)C(=O)Nc1n[nH]c(-c2ccco2)n1 | 0.175 (inactive)
Cc1nc(C(=O)O)nn1-c1cc(Cl)cc(Cl)c1 | 0.61 (inactive)
O=C(Nc1c[nH]c2ccccc12)c1cccnc1 | 1.14 (inactive)
O=S(=O)(O)CCN1CCOCC1 | 0.715 (inactive)
COc1ncccc1-c1cnn(CC(=O)Nc2cc(-c3ccccn3)nn2C)c1 | -0.56 (inactive)
O=c1cc(-c2ccncc2)nc(-c2cccc(CN3CCCC(CO)C3)c2)[nH]1 (stereo not given) | 0.08 (inactive)
CSc1n[nH]c(-c2ccc(Cl)cc2)n1 | 0.11 (inactive)
Cc1cc(NC(=O)Cn2ccc(-c3ncnn3C)n2)n(C2CCCCC2)n1 | -0.55 (inactive)
COc1cccc(-n2cc(-c3ccnc(NCCc4cnc[nH]4)n3)cn2)c1 | 1.87 (inactive)
CC(=O)N1CCCC(Cn2cnc3scc(-c4cc(C)ccc4C)c3c2=O)C1 (stereo not given) | 0.155 (inactive)
Cc1cnc(CN(C)C(=O)c2n[nH]c3ccccc23)[nH]1 | -0.445 (inactive)
Nc1ncccc1OCc1ccccc1 | -0.165 (inactive)
COc1ccccc1-c1cnn(CC(=O)Nc2cc(C)nn2C)c1 | -0.56 (inactive)
COc1cccc2c(=O)n(Cc3ccc4nonc4c3)cnc12 | -0.545 (inactive)
OCC1OC(Oc2cc(O)cc(C=Cc3ccc(O)cc3)c2)C(O)C(O)C1O (stereo not given) | 0.4 (inactive)
Cn1nc(-c2cccnc2)c2[nH]c(-c3ccc4c(c3)OCCO4)nc21 | 4.01 (active)
Cc1cc(CN(C)C(=O)c2cc(-c3cnn(C(C)C)c3)nc3cc(F)ccc23)on1 | -0.48 (inactive)
Cn1nc(C(C)(C)C)cc1NC(=O)Cn1cc(-c2ccccc2N)cn1 | -0.46 (inactive)
O=C(O)CCC(=O)Nc1ccc(Br)cn1 | 0.275 (inactive)
Cc1nn(C)c(C)c1-c1ccnc(NCCOCCO)n1 | -0.555 (inactive)
